Mtb FBA inh = inhibits M. tuberculosis FBA enzyme | P9WQA3 | purified M. tuberculosis FBA, fluorescence read-out | inhibition, % at 1 µM | hit rate 2.3% among 360,000; in the data active = inhibition above about 27%;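 note: 0% = vehicle and 100% = reference inhibitor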
PriA SSB inh = inhibitors of Klebsiella pneumoniae PriA binding to SSB C-terminal tail; AlphaScreen SSBct-PriA binding, biotinylated peptide; inhibition, % at 33 µM; hit rate 0.6% among 430,000; in the data active = inhibition mostly above about 37%, no sharp cut-off; inactive = mostly below about 20%;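 note: plate controls were negative control peptide for no effect and reference peptide for full effect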
Mtb betalactam = beta-lactam sensitization of Mtb H37Rv; M. tuberculosis H37Rv growth with meropenem, percent inhibition; inhibition, % at 25 µM; hit rate 0.27% among 330,000; AID 434955; call rule not given here;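 note: growth measured after seven days incubation then overnight dye step; 0% = bacteria only wells and 100% = bacteria with antibiotic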
Mtb UGM inh = blocks M. tuberculosis UGM enzyme | hit rate 0.06% among 320,000 | inhibition, % at 10 µM | purified UGM, fluorescence polarization probe displacement | P9WIQ1; in the data active = inhibition above about 10%, passing the limit was not always enough
Target sequence (P9WIQ1 whole entry, looked up): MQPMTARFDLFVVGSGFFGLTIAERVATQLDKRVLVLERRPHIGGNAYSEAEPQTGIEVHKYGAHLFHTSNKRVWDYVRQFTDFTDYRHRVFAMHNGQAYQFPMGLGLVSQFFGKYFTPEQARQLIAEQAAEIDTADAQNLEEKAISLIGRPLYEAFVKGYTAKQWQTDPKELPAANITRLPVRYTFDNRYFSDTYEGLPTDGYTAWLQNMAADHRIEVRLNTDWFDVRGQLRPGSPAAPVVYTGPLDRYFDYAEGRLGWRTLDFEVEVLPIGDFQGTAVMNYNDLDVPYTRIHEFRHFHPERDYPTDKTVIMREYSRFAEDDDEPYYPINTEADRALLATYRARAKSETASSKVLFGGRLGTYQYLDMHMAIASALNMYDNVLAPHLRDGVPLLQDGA
GDH-TPI inh = inhibits GDH-TPI coupling enzymes, artifact for Mtb FBA screen. GDH-TPI coupled enzyme counterscreen, NADH absorbance. inhibition, % at 4.8 µM. hit rate 1.2% among 360,000. AID 588335; in the data active = inhibition above about 30%;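 note: 0% = DMSO wells and 100% = wells lacking the enzyme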
Rv3671c protease = inhibits the M. tuberculosis serine protease Rv3671c | P9WHR9 | inhibition, % at 5.96 µM | hit rate 0.048% among 320,000; in the data active = inhibition above about 38%;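 note: extracellular domain of Rv3671c used as enzyme; 0% = enzyme with DMSO and 100% = no enzyme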
Numbers without * were called inactive. This is a sample that favours compounds with a hit; in the whole collection about 3.2% have one here.

`COc1ccc(C(C(=O)NC2CCCCC2)N(C(=O)c2snc(C(N)=O)c2N)c2ccc(OC)cc2OC)cc1` (stereo not given) gave Mtb FBA inh 4, PriA SSB inh 3, Mtb betalactam 28, Mtb UGM inh -3, GDH-TPI inh 8 and Rv3671c protease -15.
Screening NS(=O)(=O)c1ccc(NNC(=O)c2ccc(Br)o2)c([N+](=O)[O-])c1 returned Mtb FBA inh -5, PriA SSB inh 6, Mtb betalactam -5, Mtb UGM inh 2, GDH-TPI inh 45* and Rv3671c protease -4.
Screening CCc1cc2c(=O)c(-c3nc4ccccc4[nH]3)coc2c(CN2CCCCC2C)c1O (stereo not given) returned Mtb FBA inh -4, PriA SSB inh 3, Mtb betalactam 48, Mtb UGM inh 1, GDH-TPI inh 20 and Rv3671c protease 7.
For N#CCSc1cccc2cccnc12 the results were PriA SSB inh 84*.
For COc1ccc(-c2nc(C#N)c(NCc3ccccc3Cl)o2)cc1 the results were Mtb FBA inh 10, PriA SSB inh 3, Mtb betalactam 16, Mtb UGM inh -1, GDH-TPI inh 1 and Rv3671c protease 7.
`CCN1CCN(Cc2ccc(NC(=O)c3cc(NC(=O)c4ccno4)cc(OC)c3)cc2C(F)(F)F)CC1` gave Mtb FBA inh -5, PriA SSB inh -3, Mtb betalactam 27, Mtb UGM inh 0, GDH-TPI inh -7 and Rv3671c protease -17.
`CCN(CC)CCCNc1cc(C)c(C#N)c2nc3ccccc3n12` gave Mtb FBA inh 116* and GDH-TPI inh 14.
NC(=O)CSc1nc2sc(-c3ccccc3)cc2c(=O)n1N was read as Mtb FBA inh -1, PriA SSB inh -14, Mtb betalactam 32, Mtb UGM inh 4, GDH-TPI inh 35* and Rv3671c protease -16.
`COc1ccccc1-c1nc(C#N)c(N2CCN(c3ccccc3)CC2)o1` gave Mtb FBA inh 6, PriA SSB inh 51*, Mtb betalactam -12, Mtb UGM inh 3, GDH-TPI inh 3 and Rv3671c protease -2.
For CCOc1ccc(Oc2c(C=NNC(N)=O)c(C)nn2-c2ccccc2)cc1 the results were PriA SSB inh 8.
For CN1CCCC1CCNc1ccc2c(=O)c3ccccc3oc2c1 (stereo not given) the results were Mtb FBA inh active, PriA SSB inh -8, Mtb betalactam -1, Mtb UGM inh 2, GDH-TPI inh 31* and Rv3671c protease -9.
CN(C)CCCN(C(=O)/C=C/c1cccs1)c1nc2c(F)cccc2s1 was read as Mtb FBA inh -4, PriA SSB inh 1 and GDH-TPI inh 37*.
Screening COc1ccc2c(c1)c(=O)oc1cc(OCC(=O)NCC3CCC(C(=O)O)CC3)ccc12 (stereo not given) returned Mtb FBA inh 15, PriA SSB inh 2, Mtb betalactam 2, Mtb UGM inh -2, GDH-TPI inh 11 and Rv3671c protease -2.
`S=c1[nH]nc(-c2ccccn2)n1N=Cc1ccc(Br)s1` gave PriA SSB inh 79*.
`O=C(N/N=C/c1ccc(Sc2ccccn2)o1)c1cc2ccccc2cc1O` gave Mtb FBA inh -2, Mtb betalactam 69, Mtb UGM inh 4, GDH-TPI inh 51* and Rv3671c protease 11.
`COc1ccc(C(=O)Nc2cc(C)nn2-c2nc3c(cnn3-c3ccc(F)cc3)c(=O)[nH]2)cc1OC` gave PriA SSB inh 53*.
`Cc1cc(=O)oc2c(CN3CCCCC3)c(O)c(Cl)cc12` gave Mtb FBA inh active, PriA SSB inh -24, Mtb betalactam 0, Mtb UGM inh 3, GDH-TPI inh 2 and Rv3671c protease 0.
`COc1ccc(Nc2ccccc2N)cc1` gave Mtb FBA inh 5, PriA SSB inh 82*, Mtb betalactam 99, Mtb UGM inh 4, GDH-TPI inh 9 and Rv3671c protease -41.
For Cc1nn(-c2ccccc2)c(Cl)c1/C=N/Nc1nc2ccccc2[nH]1 the results were Mtb FBA inh 3, Mtb betalactam -5, Mtb UGM inh -3, GDH-TPI inh -2 and Rv3671c protease 0.
Screening COc1ccccc1-n1c(O)c(C=Nc2c(C)n(C)n(-c3ccccc3)c2=O)c(=O)[nH]c1=O returned Mtb FBA inh -6, PriA SSB inh 0, Mtb betalactam 1, Mtb UGM inh -2, GDH-TPI inh 37* and Rv3671c protease -11.
Screening Cc1cc(NC(=O)CSc2ccc(-n3cccn3)nn2)no1 returned PriA SSB inh -7.
Screening COc1ccc(OC)c2sc(N(Cc3ccccc3)C(=O)CCS(=O)(=O)c3ccccc3)nc12 returned PriA SSB inh -5.
Screening CSc1nc(-c2ccc(C)cc2)nc2c1Cc1cc(C)ccc1O2 returned PriA SSB inh -14.
For C[C@@H]1CN([C@H](C)CO)C(=O)c2cc(Br)cnc2O[C@@H]1CN(C)C(=O)c1cccc(F)c1 the results were Mtb FBA inh -1 and GDH-TPI inh 9.
Screening O=S(=O)(c1ccc(C(F)(F)F)cc1)N1CCN(c2ccc(-c3ccncc3)nn2)CC1 returned PriA SSB inh -6.
Cc1cc(N2CCOCC2)c2ccccc2n1 was read as PriA SSB inh -10.
COc1cc(/C=C(\C#N)C(=O)N2CCOCC2)ccc1OCc1ccccc1 was read as Mtb FBA inh -4, PriA SSB inh -20, Mtb betalactam 6, Mtb UGM inh -1, GDH-TPI inh 13 and Rv3671c protease 0.
For COc1ccc(-c2noc(Cn3nc(-c4ccc(C(C)C)cc4)ccc3=O)n2)cc1OC the results were PriA SSB inh -2.
`O=C1Nc2ccc([N+](=O)[O-])cc2C1(O)N1CCCCCC1` (stereo not given) gave Mtb FBA inh -1, PriA SSB inh 3, Mtb betalactam -1, Mtb UGM inh -6, GDH-TPI inh 33* and Rv3671c protease -4.
O=C(c1ccc2nsnc2c1)N1CCN(CC(F)(F)F)CC1 was read as PriA SSB inh -12.
`c1ccc2c(N3CCOCC3)nc(-c3ccncc3)nc2c1` gave Mtb FBA inh -1, PriA SSB inh -13, Mtb betalactam 54, Mtb UGM inh -1, GDH-TPI inh 33* and Rv3671c protease 1.
For c1ccc(-c2ccc(-c3cn4c(n3)CCC4)cc2)cc1 the results were Mtb FBA inh 158*, PriA SSB inh 15, Mtb UGM inh 1, GDH-TPI inh 0 and Rv3671c protease 4.
COCC(=O)Nc1ccc(Nc2ccc(-n3cccn3)nn2)cc1 was read as PriA SSB inh 83*.
For O=C(O)c1ccc(N/N=C/c2c(F)cccc2Cl)cc1 the results were Mtb FBA inh -1, Mtb betalactam 21, Mtb UGM inh -1, GDH-TPI inh 38* and Rv3671c protease 2.
`O=S(=O)(c1cc(F)ccc1F)N1CCN(c2ccc3nnc(C4CC4)n3n2)CC1` gave PriA SSB inh -8.
For Cc1ccnc(Nc2ccc(NCCNC(=O)c3cccc(F)c3)nn2)c1 the results were PriA SSB inh 20.
For C(=C\c1ccccc1)/C=N/Nc1nc2ccccc2[nH]1 the results were Mtb FBA inh 0, Mtb betalactam 87, Mtb UGM inh -1, GDH-TPI inh 39* and Rv3671c protease 16.
Screening Cc1cc(N2CCN(c3ccc([N+](=O)[O-])c4cccnc34)CC2)c2ccccc2n1 returned Mtb FBA inh -7, PriA SSB inh -1, Mtb betalactam 5, Mtb UGM inh 2, GDH-TPI inh 6 and Rv3671c protease -2.
For Cc1cc(=O)n2[nH]c(-c3ccc(C(C)(C)C)cc3)cc2n1 the results were Mtb FBA inh 36*, PriA SSB inh -15, Mtb betalactam 60, Mtb UGM inh -2, GDH-TPI inh 11 and Rv3671c protease -1.

Source: PubChem BioAssay (several laboratories)
